The panel holds about 83,000 compounds, 20% with a hit somewhere; the sample as a whole holds those more often.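 In brief: 96-well plates, 48 h treatment, single concentration, percent growth endpoint.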 A number with no mark means an inactive call. Activity calls are given as the source filed them. Rule for the calls: active = growth percent below 10; inactive = the rest.
Assays:
Experiment in all cases: NCI-60 one-dose screen, 48 h (100 = growth as untreated, 0 = no growth, -100 = all killed)
Conditions in all cases: 10 µM unless noted
[1] = tested on: HCT-15 colon
[2] = tested on: HT29 colon
[3] = tested on: SNB-75 CNS
[4] = tested on: SNB-19 CNS
[5] = tested on: U251 CNS
[6] = tested on: PC-3 prostate
[7] = tested on: SK-MEL-5 melanoma
[8] = tested on: UACC-62 melanoma
[9] = tested on: LOX IMVI melanoma
[10] = tested on: SK-MEL-28 melanoma

SMILES	growth [1]	growth [2]	growth [3]	growth [4]	growth [5]	growth [6] [%]	growth [7]	growth [8]	growth [9]	growth [10]
COCCCOc1cc(C[C@@H](C[C@H](N)[C@@H](O)C[C@H](C(=O)NCC(C)(C)C(N)=O)C(C)C)C(C)C)ccc1OC	111%	106%	88.4%	106%	98.7%	90.7	106%	102%	95%	104%
COc1ccc(OC)c(Nc2nnc(-c3ccc(Cl)cc3)o2)c1	96%	48.9%	59.4%	58.4%	2.55% (active)	88.4	104%	97.5%	73.8%	102%
CCOC(=O)c1ccc2c(c1)c1c(C)c3ccncc3c(C)c1n2C	0.188% (active)	3.66% (active)	2.3% (active)	8.59% (active)	0.292% (active)	10.8	-59.7% (active)	-64.4% (active)	-19.1% (active)	-28.3% (active)
CC(C)(C)c1cc(C=Nc2cccc(C(F)(F)F)c2)c(O)c(C(C)(C)C)c1	83.7%	81%	83.6%	93.9%	77.6%	80.2	99.9%	101%	101%	107%
O=C(/C=C\c1ccco1)/C=C/c1ccco1	105%	108%	94.5%	105%	104%	95.6	101%	100%	96.8%	110%
O=C(CCCCCCCCC(=O)N/N=C\c1cc(Cl)ccc1O)N/N=C\c1cc(Cl)ccc1O	15.6%	58.9%	55.6%	34.8%	29.5%	26.6	-37.9% (active)	0.989% (active)	14.1%	41.7%
N=c1c2c(=N)n3c(nc2nc2n1-c1ccccc1Sc1ccccc1-2)sc1cc(Cl)ccc13	15.7%	26.4%	53.4%	30.7%	9.17% (active)	19.4	-12.8% (active)	13.8%	13.5%	25%
COc1cc(C2Cc3ncccc3-c3[nH]c(=O)c4cccnc4c32)cc(OC)c1OC (stereo not given)	16.9%	0.572% (active)	41.1%	29.2%	15.8%	21.8	18.6%	28.2%	29.2%	66.4%
O=C(Nc1cccnc1Nc1ccc(Cl)cc1)c1cn(Cc2ccc(F)cc2)nn1	95.4%	113%	94.6%	95.9%	99%	94.5	100%	100%	104%	115%
CCOc1ccc(/C=N\N=C\c2ccc(OCC)cc2)cc1	7.98% (active)	34.5%	112%	98.3%	74.4%	67.1	88.3%	79.9%	70.5%	105%
